CRFBP-R2 block – CRF-BP/CRF-R2 complex antagonism. HEK293 CRF-R2/CRF-BP, CRF-induced calcium fluorescence. inhibition, % at 11.8 µM. 350,000 compounds, 0.59% hits;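 active = inhibition of the ligand-induced calcium signal above about 50% at the single tested concentration, limit read from the data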
IDE inh – inhibits human insulin-degrading enzyme in HEK cells | P14735 | FAbetaB cleavage, fluorescence polarization | inhibition, % at 5.59 µM | 320,000 compounds, 0.41% hits | AID 434962;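 active = percent inhibition above the average of all tested compounds plus 3 SD, set per screening campaign, cut at about 16% in these data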;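 also: IDE supplied by intact live HEK cells; FP after avidin binding of uncleaved biotin substrate so inhibition keeps polarization high; 0% = DMSO wells and 100% = 60 µM reference IDE inhibitor Ii1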
IDE cell activ – activators of human insulin-degrading enzyme in cells. P14735. HEK cells, FAbeta-B cleavage, fluorescence polarization; 0% vehicle, 100% cell-free pure enzyme wells. activation, % at 5.96 µM. 340,000 compounds, 0.073% hits;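 active = activation above the mean of all tested compounds plus 3 SD, set per screening campaign, cut at about 17% in these data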
CRFBP-R2 agonist – agonists of human CRF-binding protein/CRF-R2 receptor complex; AID 588473; HEK293 CRF-R2/CRF-BP, calcium dye fluorescence (FLIPR); percent of saturating CRF peptide response; 350,000 compounds, 0.46% hits; activation, % at 13.2 µM;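 active = activation of at least 50%, plus an integration ratio under a set limit after plate pattern correction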;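 also: plate controls were neutral control wells without compound for no effect and CRF at EC100 for full effect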
Myeloid diff 2 – promotes myeloid progenitor differentiation. ER-HoxA9 myeloid progenitors, lysozyme-GFP differentiation, flow cytometry. calls only at 10 µM. 360,000 compounds, 1% hits. AID 624256;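 active = normalized GFP-positive differentiation at or above the plate's own cutoff, the solvent-only control mean plus 3 SD; inconclusive = no clear call, values can overlap the other calls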;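 also: cells exposed to compound for four days before flow analysis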
TPT1 inh – blocks Candida albicans tRNA 2'-phosphotransferase; recombinant caTPT1, FP RNA substrate dephosphorylation; inhibition, % at 5 µM; 300,000 compounds, 0.81% hits;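 active = inhibition above the mean of all tested compounds plus 3 SD, set per screening campaign, cut at about 24% in these data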;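 also: plate controls were DMSO alone for no effect and ferristatin control at 100 nM for full effect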
TPT1 inh confirm – confirmation of Candida albicans TPT1 inhibitors; AID 2149; inhibition, % at 5 µM; 2,400 compounds, 74% hits; recombinant caTPT1, fluorescence polarization, RNase T1 coupled; shares compounds with TPT1 inh;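 active = inhibition above the primary screen limit, the mean inhibition of all tested compounds plus 3 SD, cut at about 25% in these data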
RNase T1 counter – RNase T1 inhibition in TPT1 counter-screen; shares compounds with TPT1 inh; RNase T1 cleavage, fluorescence polarization, 1536-well; inhibition, % at 5 µM; 2,400 compounds, 83% hits; AID 2153;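 active = inhibition above the solvent-only control well mean plus 3 SD, limit set per screening run, cut at about 23% in these data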;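 also: plate controls were DMSO wells with enzyme for no effect and wells without RNase T1 for full effect; inhibitors block cleavage so intact labeled substrate keeps polarization high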
Target sequence (P00651 whole entry, looked up): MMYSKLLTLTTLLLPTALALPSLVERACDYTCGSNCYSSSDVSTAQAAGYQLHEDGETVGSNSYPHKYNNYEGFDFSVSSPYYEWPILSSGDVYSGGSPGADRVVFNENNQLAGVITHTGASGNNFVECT
* = called active by the depositor; i = inactive; ? = inconclusive; . = no result shown; + = active, no number. Compounds with a hit are over-represented: about 2.6% of the library has one in this group of screens.

SMILES	CRFBP-R2 block	IDE inh	IDE cell activ	CRFBP-R2 agonist	Myeloid diff 2	TPT1 inh	TPT1 inh confirm	RNase T1 counter
CCOc1ccc(N(C)c2ccc(/C=C3/SC(=S)NC3=O)cc2)cc1	-52	14	-38	68*	i	115*	128*	127*
CCN(CC)CCCOC(=O)c1ccc(OC)cc1O	-18	0	5	0	i	-1	.	.
COc1ccc(/C=C2/SC(=S)N(CC(=O)O)C2=O)cc1OCc1ccc(Cl)cc1	32	-4	3	-1	i	2	.	.
CC[C@H](C)[C@@H](CNC)NC[C@@H](Cc1ccc(O)cc1)NCC(C)(C)C	3	0	-4	-1	i	-3	.	.
Cc1ccc(-c2ccc(/C=C/C(=O)c3ccccc3)o2)cc1	-47	-4	-5	28	?	48*	77*	84*
Cc1cc(NC2C3CC4CC(C3)CC2C4)n2ncnc2n1 (stereo not given)	-11	2	-3	-4	i	101*	1	2
COC(=O)c1ccccc1-c1ccc(/C=N/NC(=O)c2cc3ccccc3o2)o1	8	5	-3	0	i	-2	.	.
CCOC(=O)c1c(NC(=O)CC(C)C)sc(C(C)=O)c1C	-26	2	3	-1	i	-2	.	.
Cc1c(N=N/C(C(=O)Nc2ccccc2)=C(/O)c2ccccc2)c(=O)n(-c2ccccc2)n1C	-3	4	8	8	i	55*	54*	67*
CCCCC(=O)Nc1ccc(C(=O)Nc2ccc(OC)cc2[N+](=O)[O-])cc1	-165	4	-3	117*	i	27*	54*	63*
COC(=O)[C@H]1[C@H]2C[C@@H]3c4[nH]c5cc(OC)ccc5c4CCN3C[C@H]2C[C@@H](OC(=O)/C=C/c2cc(OC)c(OC)c(OC)c2)[C@@H]1OC	-24	-1	3	5	i	38*	36*	48*
O=C(c1cccc(F)c1F)N1CCCc2ccccc21	13	-5	7	-3	i	3	.	.
CC(=O)c1ccc(C(=O)Nc2sc3c(c2C(N)=O)CCN(Cc2ccccc2)C3)cc1	.	7	-6	.	+	132*	140*	141*
N#C/C(C(=O)NCCc1ccccc1)=C1/N=C(NC(=O)c2cccs2)c2ccccc21	-56	4	2	1	i	3	.	.
CCOC(=O)c1c(-c2ccc(OC)cc2)csc1/N=C/C1=C(O)CCCC1=O	-15	3	-4	10	i	139*	33*	50*
NNC(=O)c1ccc(Cn2cc(Br)cn2)o1	-4	-2	4	0	i	-3	.	.
NS(=O)(=O)c1ccc(-c2ccc(/C=C3\NC(=S)NC3=O)o2)cc1	6	11	-2	0	i	45*	70*	80*
COc1ccc(Oc2cnc3ccccc3n2)cc1	-4	3	2	-2	i	66*	4	5
Cc1cc(NC(=O)CSC2=NS(=O)(=O)c3cc(F)ccc3N2)no1	9	8	3	0	i	-7	.	.
C/C(=N/NC(N)=S)c1cc2ccc(O)cc2oc1=O	-16	0	-32	19	+	25*	90*	97*
COc1ccc(/C=C2\CC/C(=C\c3ccc(OC)cc3OC)C2=O)c(OC)c1	-84	2	-8	88*	i	148*	148*	138*
Cc1nc(S/C(=C/c2ccc(-c3cccc(Cl)c3)o2)C(=O)O)n[nH]1	19	-4	4	1	+	25*	35*	48*
CSc1ccc(CN2CCN(C(=O)CC(C)C)CC2)cc1	8	7	1	-1	i	26*	7	12
CCn1c(O)c(/C=N/N=C/c2ccc(OC)cc2)c2cc(C3=NNC(=O)CC3)ccc21	-32	0	-5	27	i	47*	74*	86*
CCOC(=O)c1cnn(CCOC(=O)c2ccc(F)cc2)c1NC(=O)c1ccc(F)cc1	-17	-3	4	-2	i	0	.	.
SMILES	CRFBP-R2 block	IDE inh	IDE cell activ	CRFBP-R2 agonist	Myeloid diff 2	TPT1 inh	TPT1 inh confirm	RNase T1 counter
CCC(=O)Nc1c(C#N)c2nc3ccccc3nc2n1-c1ccc(C)cc1	-8	.	6	2	i	.	.	.
C/C(=N/Nc1nc(-c2ccccc2F)nc2ccccc12)c1ccccc1O	-18	5	-9	4	+	32*	36*	51*
CC1CCCN(S(=O)(=O)c2cccc(C(=O)NCCCN3CCCC3=O)c2)C1 (stereo not given)	14	.	.	-1	i	.	.	.
CN(C)C(=O)Nc1ccccc1	1	-4	-6	0	i	0	.	.
COc1ccc(CCNc2nc(-c3ccc(F)cc3)c(CC(=O)O)s2)cc1OC	11	1	-3	2	+	98*	15	23*
CCOc1ccc(N2C(=O)CS/C2=C(\C(Cl)=C(Cl)Cl)[N+](=O)[O-])cc1	-8	-4	6	-1	+	54*	58*	70*
COc1cc(/C=C2\C(=O)ON=C2c2ccccc2)cc(Br)c1O	-44	-1	-13	20	i	43*	138*	139*
O=C1COc2ccc(-c3csc(=Nc4ccc(OC(F)F)cc4)n3CC3CCCO3)cc2N1 (stereo not given)	21	-3	-1	2	i	0	.	.
NC(=O)CS(=O)(=O)c1nc2ccccc2n1Cc1ccccc1F	118*	8	-1	2	i	-2	.	.
COc1ccc(S(=O)(=O)N2CC(O)CC2C(=O)OCc2nc3sc(C)c(C)c3c(=O)[nH]2)cc1 (stereo not given)	-5	-2	6	3	i	33*	47*	65*
Cc1cccc(NC(=O)c2ccc(NCCc3ccccc3)c([N+](=O)[O-])c2)c1	-3	-1	1	14	i	46*	111*	133*
COc1ccc2cc(C(=O)/C=C/c3cc(OC)c(O)c(OC)c3)ccc2c1	-19	7	-9	8	i	4	.	.
CCOc1ccc(C(=O)NCC(=O)OCc2nnc(-c3ccccc3)o2)cc1OCC	-11	2	3	-1	i	.	.	.
OC[C@@H]1CN(Cc2cccnc2)C[C@H](n2cnc3c(N4CCN(c5ccccc5)CC4)ncnc32)O1	.	.	.	.	i	.	.	.
Cc1ccc(NC(=O)N2CCC(=O)N2)cc1	2	0	1	1	i	1	.	.
C[C@H]1CN([C@@H](C)CO)C(=O)c2cc(Br)cnc2O[C@H]1CN(C)Cc1ccc(Oc2ccccc2)cc1	22	.	.	0	i	.	.	.
Nc1ccc2c(c1)CCC2=O	-6	1	10	3	i	24*	18	28*

Bioassay records (PubChem BioAssay)
